Source: PubChem BioAssay (National Center for Advancing Translational Sciences (NCATS))
In the library only some 19% were active in any assay of this set; here they are far more common.
IL-1B inflam inh = qHTS for Inhibitors of Inflammasome Signaling: IL-1-beta AlphaLISA Primary Screen. THP-1 LPS/ATP IL-1B secretion, AlphaLISA, 16 h; active compounds read low. activity change, % at 57.5 µM. 4.7% of 360,000 active; in the data active = activity change below about -50%; inconclusive = mostly about -30% to -49%
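Secreted IL-1B measured by AlphaLISA bead assay after 16 h compound exposure of THP-1 cells; compounds (final up to 57.5 uM) added 1 h before LPS (250 ng/mL) and ATP (1.25 mM) stimulation; lower signal means less secretion.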
HT1080NT lethal = qHTS for induction of synthetic lethality in tumor cells producing 2HG: qHTS for the HT-1080-NT fibrosarcoma cell line | Potency, µM (titrated, usually from 46.1 µM), for the others: top-dose activity, negative = less viability, actives largely listed as cytotoxic | HT-1080-NT fibrosarcoma viability, CellTiter-Glo ATP luminescence, 48 h | 1.6% of 360,000 active;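 note: NT is the 2HG producing partner of a matched IDH1 knockdown line; potency is the fitted concentration of half-maximal effect; 0% = DMSO-treated cells and -100% = media-only wells without cells; nearly all actives have a fitted effect of over 55% in size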
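Viability by CellTiter-Glo luminescence after 48 h compound exposure at 37C of HT-1080-NT cells (750/well, RPMI, 5% FBS). % activity scaled between DMSO wells and medium-only wells, then curve-fitted and categorized by curve class.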
HT1080 IDH1KD tx = qHTS for induction of synthetic lethality in tumor cells producing 2HG: qHTS for the HT-1080-IDH1KD cell line; HT-1080 IDH1 knockdown viability, ATP luminescence, 48 h; Potency, µM (series often up to 46.1 µM), for inactives: at the top dose activity, negative = toxicity, most hits filed as cytotoxic; 2% of 360,000 active;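 note: potency is the fitted concentration of half-maximal effect; 0% = DMSO wells and -100% = cell-free medium wells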
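% activity derives from luminescence (CellTiter-Glo), normalised to DMSO and no-cell wells. HT-1080-IDH1KD cells, 750/well, had 48 h compound exposure at 37 °C.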
TDP1 cell CPT = qHTS for Inhibitors of human tyrosyl-DNA phosphodiesterase 1 (TDP1): qHTS in cells in presence of CPT; chicken DT40 Tdp1-/-;hTDP1 cells + 20 nM CPT, ATP luminescence, 48 h; Potency, µM (series often up to 46.2 µM), without a hit: top-dose activity change, negative = growth inhibition, actives largely listed as inhibitors; 12% of 420,000 active; note: potency is the fitted concentration of half-maximal effect; nearly all actives have a fitted effect of over 55% in size
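Cell growth measured by CellTiter-Glo luminescence after a minimum 48 h, 37 C compound exposure with 20 nM CPT in Tdp1-knockout DT40 cells stably expressing hTDP1, seeded 400/well; qHTS titration format.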
DT40 TDP1 no CPT = qHTS for Inhibitors of human tyrosyl-DNA phosphodiesterase 1 (TDP1): qHTS in cells in absence of CPT. DT40 Tdp1-/- hTDP1 cells, no CPT, ATP luminescence, 48 h. Potency, µM (top dose mostly 46.2 µM), without a hit: top-dose activity change, negative = growth inhibition, hits mostly inhibitors. 15% of 420,000 active; note: potency is the fitted concentration of half-maximal effect; nearly all actives have a fitted effect of over 55% in size
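Growth of hTDP1-complemented DT40 Tdp1-knockout cells is measured by ATP luminescence after at least 48 hr compound exposure at 37 °C, with DMSO substituting for the 20 nM CPT used in the parallel screen.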
The depositor's hits bear a star; ? = inconclusive; · = no result shown; [ ] = dose if it differs, or a comment. Unless noted, calls come from the whole dose curve; as a rule, active = well fitted curve in the direction sought with a large enough effect; inconclusive = small, poorly fitted or top-dose-only effect, or another doubt; inactive = no such curve, though single readings can be large; an effect the other way counts as inactive or inconclusive. Unless noted, % is set by controls: 0 for no effect and ±100 for the full control effect.

SMILES	IL-1B inflam inh	HT1080NT lethal	HT1080 IDH1KD tx	TDP1 cell CPT	DT40 TDP1 no CPT
COC(=O)c1c(C)[nH]c(C(=O)OC(C)C(=O)N(C)C2CCCCC2)c1C (stereo not given)	-17	4%	-3%	?	16µM*
Cc1oc(-c2cccc(Cl)c2)nc1Cn1c(SCc2ccccc2F)nc2ccncc21	·	·	·	16µM*	23µM*
CC(=O)Nc1ccc(/C(C)=N/Nc2nc(Nc3cccc4ccccc34)nc(N3CCOCC3)n2)cc1	-28	?	?	21µM*	21µM*
COc1ccccc1C(=O)Nc1ccc2c(c1)CCCN2C(=O)c1ccccc1	-5	18µM*	15µM*	16µM*	13µM*
CCCC(C)NC(=O)c1cc(S(=O)(=O)N2CCCCCC2)ccc1OC (stereo not given)	-12	1%	0%	-18%	?
Cn1c(N)c(C(=O)COC(=O)C2(c3ccc(F)cc3)CCCC2)c(=O)n(C)c1=O	-11	-23%	-17%	?	18µM*
CS(=O)(=O)c1cnc(-c2ccccc2)nc1-c1ccccc1Cl	0	-10%	-1%	1%	-1%
CCCC(=O)N1CCC1(C)C(=O)Nc1ccc2c(c1)CCN2C(C)=O (stereo not given)	2	21%	18%	-10%	3%
COc1ccc(C(c2nnnn2Cc2ccccc2)N2CCN(c3nc4ccccc4s3)CC2)cc1OC (stereo not given)	-8	-20%	-17%	?	18µM*
O=C(Nc1cccc(Cl)c1)c1nc[nH]c1C(=O)NCCCNC(=O)c1[nH]cnc1C(=O)Nc1cccc(Cl)c1	21	8%	10%	-29%	?
CCn1c(=N)n(CC(=O)C(C)(C)C)c2ccccc21	-6	7.1µM*	7.9µM*	-26%	?
COc1ccc(NS(=O)(=O)c2cc3c(cc2C)N(C)CCO3)cc1	19	-2%	-5%	?	?
CC(NCC(=O)Nc1ccccc1C(=O)NC1CC1)c1ccc(F)cc1F (stereo not given)	-4	7%	1%	?	-10%
O=C(CNC(=O)Cn1ccc2ccccc2c1=O)NCCCN1CCN(c2cccc(Cl)c2)CC1	?	-8%	-7%	?	26µM*
COC(=O)[C@]12CCCCC=C1N(CCc1ccc(OC)c(OC)c1)C(=O)[C@H](CC(=O)NCc1ccc(OC)c(OC)c1)C2	-18	1%	-11%	29µM*	16µM*
CCOc1ccc(-c2nnc(NC(=O)c3ccc(OCC(C)C)c(OC)c3)o2)cc1	-13	-13%	-10%	5.8µM*	6.5µM*
CC1CCN(S(=O)(=O)c2ccc(C(=O)Nc3ccccn3)cc2)CC1	24	-17%	-12%	-2%	?
Cc1ccc(CNC(=O)CN2N=C(c3ccccc3)CCC2=O)cc1	·	·	·	-21%	-18%
O=C(CNC(=O)c1ccc(Br)o1)NCc1ccc(Cl)cc1	4	-29%	-26%	?	-9%
C[C@@H]1[C@H](c2ccccc2)OCCS(=O)(=O)N1Cc1cccc(Cl)c1	·	·	·	?	13µM*
CNC(=O)c1nnsc1S(=O)(=O)c1ccc(Cl)cc1	-98*	?	2.9µM*	0.73µM*	1.5µM*
COc1ccc(N2CCN(C(CNS(=O)(=O)c3ccc4c(c3)OCCO4)c3ccco3)CC2)cc1 (stereo not given)	-6	-9%	-14%	13µM*	?
O=C(Nc1ccc2ccccc2c1)C(c1ccc(C(F)(F)F)cc1)n1c(=O)c(-c2cc3ccccc3[nH]2)nc2ccccc21 (stereo not given)	60	?	16µM*	?	?
NC(=O)c1cc2ccncc2c2ccccc12	?	-12%	-8%	13µM*	6.5µM*
CC(=O)Oc1ccccc1C(=O)NC(C)CCc1ccccc1 (stereo not given)	-72*	-16%	-15%	-19%	?
COc1ccc(-c2cc3nc(C)cc(C)n3n2)cc1	67	0%	1%	0%	-25%
CCc1nc2ccccc2c(C(=O)OCC(=O)Nc2cccc(S(=O)(=O)NC3=NCCCCC3)c2)c1C	-84*	?	?	16µM*	4.6µM*
